PAX8 reporter: PAX8 transcriptional activity inhibition; RMG-I TPO-luciferase reporter, SteadyGlo, 24 h; inhibition, % at 12.6 µM; hit rate 1.2% among 360,000;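 active = mean replicate inhibition at least 60% with every replicate also reaching 60%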;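 also: luciferase light reporting Pax8 driven TPO promoter activity; plate controls were median of neutral control wells for no effect and mitoxantrone controls for full effect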
MITF TRPM1 inh: MITF TRPM1 promoter inhibition in SK-MEL-5 cells; SK-MEL-5 TRPM1 promoter luciferase, 24 h; inhibition, % at 12.5 µM; hit rate 0.83% among 330,000; AID 488899;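 active = mean inhibition across replicates of 60% or more, whatever share of single replicates reaches that level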
HIF-2a block: HIF-2a inhibition; hit rate 0.72% among 360,000; inhibition, % at 18.8 µM; AID 624352; 786-0 RCC cells HIF-2a reporter, luciferase luminescence, overnight;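 active = inhibition of the luminescence signal of 40% or more relative to plate controls, in a single-dose primary screen at 18.75 µM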
LMP1 NFkB inh: inhibitors of Epstein-Barr LMP1-induced NF-kappaB reporter. LMP1-induced NF-kappaB luciferase reporter cells, luminescence. inhibition, % at 12.5 µM. hit rate 0.69% among 350,000; in the data active = inhibition above about 41%;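 also: 0% = neutral control wells and 100% = reference inhibitor control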
Shn3 inh set2: reduces Shn3 3'UTR luciferase signal in osteoblasts; Clone20 osteoblast Shn3 3'UTR firefly luciferase, 24 h; inhibition, % at 12.5 µM; hit rate 0.52% among 360,000;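 active = mean inhibition of at least 75% with every replicate also reaching 75%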;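 also: 0% = median of neutral control wells and 100% = pilot-screen positive control compound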
Peg3 prom inh: Peg3 promoter activity inhibition; HeLa PEG-Prom luciferase reporter, luminescence, overnight; inhibition, % at 20 µM; hit rate 1.7% among 360,000;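 active = inhibition of at least 50% at 20 µM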
* marks the source's active call; other numbers are inactive results; / = not tested or not shown. Hits are enriched below; roughly 2.8% of the tested compounds scored in any of these assays.

SMILES | PAX8 reporter | MITF TRPM1 inh | HIF-2a block | LMP1 NFkB inh | Shn3 inh set2 | Peg3 prom inh
COc1ccccc1C(=O)N1C[C@H]2[C@@H](c3ccccc31)[C@H](CO)N2C(=O)C1CCCCC1 | -2 | / | / | / | / | /
O=S(=O)(c1ccccc1F)N1CC[C@@H]2[C@H]1c1cc(-c3cccc(F)c3)ccc1N[C@@H]2CO | 100* | / | / | / | / | /
CCC(=O)N1[C@@H]2CN(S(=O)(=O)c3ccccc3)c3ccccc3[C@@H]2[C@@H]1CO | -5 | / | / | / | / | /
O=C(C[C@H]1C[C@@H]2c3cc(NS(=O)(=O)c4ccc(F)cc4)ccc3O[C@@H]2[C@@H](CO)O1)NCc1ccc(-c2ccccc2)cc1 | 84* | / | / | / | / | /
C=C(CC)C(=O)c1ccc(OCC(=O)O)c(Cl)c1Cl | 81* | -6 | -17 | 0 | -13 | -9
O=C(Nc1cc([N+](=O)[O-])ccc1Cl)C(Sc1ccccc1)c1ccccc1 (centres undefined) | 16 | 4 | 21 | -10 | 9 | 28
N#CC1C=Cc2c(ccc3ccccc23)N1C(=O)c1ccccc1 (centres undefined) | 6 | 65* | 32 | 32 | 50 | -140
CC(C)CC#Cc1ccc([C@H]2[C@@H](CO)N3CCCCN(C(=O)Nc4ccccc4)C[C@@H]23)cc1 | -7 | / | / | / | / | /
COc1ccc(CCNCC(O)COc2cccc(Br)c2)cc1 (centres undefined) | -13 | -3 | 21 | -3 | 1 | 74*
c1ccc(-c2noc(-c3ccno3)n2)nc1 | -45 | -12 | -68 | 4 | -8 | -37
CC(C)(C)N(NC(=O)Nc1ccc(Cl)c(Cl)c1)C(=O)c1ccccc1 | / | 2 | 31 | 9 | 24 | 61*
COc1ccc(COC(=O)c2cc([N+](=O)[O-])ccc2N2CCOCC2)cc1F | 96* | 66* | 29 | 1 | 31 | -5
C[C@H](O)C#Cc1cnc2c(c1)C(=O)N([C@@H](C)CO)C[C@@H](C)[C@H](CN(C)CC1CCCC1)O2 | 10 | / | / | / | / | /
CCOC(=O)C1=C(Cc2ccc(Cl)cc2)C(=O)c2ccccc2C1=O | / | 17 | -112 | 6 | 78 | 50*
COc1cccc(NC(=O)N2C[C@H](O)COC[C@H]3O[C@H](CC(=O)NC4CCC4)CC[C@@H]32)c1 | -22 | / | / | / | / | /
COc1ccc(-c2ccc3c(c2)S(=O)(=O)c2cccc(C(=O)NCCOc4ccccc4Cl)c2C3=O)cc1OC | -9 | 69* | -15 | -80 | 13 | 87*
c1ccc2c(c1)OCCOCCOCCOCCOCCOc1ccccc1OCCOCCOCCO2 | 48 | 29 | -10 | 13 | 86* | 29
O=C(NCc1ccc(F)cc1)C1(c2cccs2)CCOCC1 | 123* | 0 | 9 | 2 | -6 | 6
C[C@@H]1CCCCO[C@H](CN(C)Cc2ccc(C(=O)O)cc2)[C@@H](C)CN([C@@H](C)CO)C(=O)c2cc(NS(=O)(=O)c3ccccc3)ccc2O1 | -9 | / | / | / | / | /
COc1cccc(S(=O)(=O)N2CC[C@@H]3[C@H]2c2cc(C4=CCCCC4)ccc2N(C)[C@H]3CO)c1 | 8 | / | / | / | / | /
COc1ccc(C=NNC(=S)NN=Cc2ccc(OC)c(OC)c2)cc1OC | -118 | -37 | -150 | -4 | 4 | -71
COc1cccc(CNCc2ccc(OC)cc2OC)c1 | -31 | 7 | 13 | 6 | 14 | -10
CC(=O)c1cccc(OCC(O)CNCCc2ccc(Cl)cc2)c1 (centres undefined) | -6 | -10 | 12 | -4 | 0 | -10
Cc1ccc(NC(=O)C(Nc2ccccc2)c2ccccc2)cc1 (centres undefined) | -9 | 1 | 19 | 1 | 11 | 4
CCOC(=O)[C@@H]1[C@@H]2C=C[C@]3(O2)[C@H](C(=O)NCc2ccccc2)N(CCCCCCO)C(=O)[C@@H]13 | 109* | / | / | / | / | /
CCCNC(=O)N1CCN(S(=O)(=O)c2ccc(C)c(C)c2)CC1 | / | -6 | -4 | 47* | -8 | 9
COc1ccc(S(=O)(=O)Nc2ccc3c(c2)C(=O)N([C@H](C)CO)C[C@H](C)[C@@H](CN(C)S(=O)(=O)c2ccc(C)cc2)OCCCC[C@H](C)O3)cc1 | 78* | / | / | / | / | /
COc1ccc2[nH]c(C(=O)N/N=C/c3ccc(O)cc3O)cc2c1 | 85* | 59 | -6 | 40 | 89* | 39

Compound activity (PubChem BioAssay)
